Bioassay records from PubChem.
An excerpt weighted towards active compounds, which were near 4.8% of everything screened.
DAX1 inh-1: NR0B1 (DAX1) inhibition | AID 504766 | P51843 | HEK293 Gal4-DAX1 luciferase reporter, luminescence | inhibition, % at 6.75 µM | 340,000 compounds, 0.99% hits;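 active = inhibition above the mean over all tested compounds plus 3 SD, cut at about 4.2% in these data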;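 note: 0% = DAX1-transfected cells with DMSO and 100% = empty-vector control cells with DMSO; inhibition shows as a rise in luminescence from relieved DAX1 repression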
Target sequence (P51843 207-470 limits assumed): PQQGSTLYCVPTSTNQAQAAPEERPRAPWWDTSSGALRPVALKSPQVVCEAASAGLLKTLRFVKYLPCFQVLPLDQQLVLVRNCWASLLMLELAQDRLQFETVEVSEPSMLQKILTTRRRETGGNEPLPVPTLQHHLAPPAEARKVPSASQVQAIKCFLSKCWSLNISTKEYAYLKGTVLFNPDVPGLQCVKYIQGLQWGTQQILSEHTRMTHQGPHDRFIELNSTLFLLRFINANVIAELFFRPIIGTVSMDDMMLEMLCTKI
hgDAF12 agonist: activates the H. glycines DAF-12 receptor ligand-binding domain; HEK293 GAL4-hgDAF12 UAS-luciferase reporter, agonist luminescence; normalized to butyrate control; activation, % at 6.8 µM; 370,000 compounds, 1.8% hits;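 active = activation above a cutoff set at the mean of all screened compounds plus 3 SD, cut at about 10% in these data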;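 note: 0% = DMSO wells and 100% = sodium butyrate wells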
hcDAF12 agonist: H. contortus DAF-12 activation, primary screen; HEK293 hcDAF-12 lit1-tk-luc reporter, luminescence; 0% DMSO, 100% Δ7-dafachronic acid; AID 652067; activation, % at 6.8 µM; 370,000 compounds, 1.4% hits;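 active = activation above the mean of all tested compounds plus 3 SD, cut at about 5.5% in these data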;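 note: 100% = response to 3 µM Δ7-dafachronic acid high control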
ssDAF12 agonist: activates DAF-12 receptor from parasite S. stercoralis; AID 652126; HEK293 ssDAF-12/GRIP1 lit1-tk-luc reporter, luminescence; % of 3 µM dafachronic acid response; activation, % at 6.8 µM; 370,000 compounds, 1% hits;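 active = activation above the mean over all tested compounds plus 3 SD, cut at about 0.9% in these data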;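 note: 0% = DMSO-only wells and 100% = 3 µM delta7-dafachronic acid wells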
DAX1 inh-2: DAX1 (NR0B1) inhibition, primary screen | HEK293T StAR-luciferase reporter, SF-1/DAX-1 repression relief | inhibition, % at 6.8 µM | 370,000 compounds, 1.1% hits | AID 652010;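 active = inhibition above the mean over all tested compounds plus 3 SD, cut at about 3.6% in these data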;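 note: 0% = DAX-1 cells with DMSO and 100% = cells lacking DAX-1 with DMSO; higher inhibition means more luminescence from relief of DAX-1 repression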
SMARCA2 activ: SMARCA2 function activation, primary screen | MG213 cells, MMTV-luciferase reporter, dexamethasone, overnight | activation, % at 9.1 µM | 370,000 compounds, 1% hits; in the data active = activation above about 7.8%;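 note: 0% = vehicle wells and 100% = reference activator wells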
SMARCA2 conf: SMARCA2 activation, confirmation screen; shares compounds with SMARCA2 activ; activation, % at 9.1 µM; MG213 cells, MMTV-luciferase with dexamethasone, luminescence, overnight; MG213 cells expressing E1A, Rb sequestered; DMSO wells 0%, reference activator 100%; 3,500 compounds, 30% hits;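 active = activation above its plate's cutoff, the mean activation of tested wells plus 3 SD, cut at about 7.9% in these data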
VP16 Luc act: GAL4-VP16 reporter activation counter-screen. 3,500 compounds, 41% hits. shares compounds with SMARCA2 activ. HEK293 GAL4-VP16 pG5luc reporter, luciferase luminescence; scaled: DMSO wells 0%, SAHA wells 100%. activation, % at 9.1 µM;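 active = activation above the solvent-only control well mean plus 3 SD, averaged across control plates, cut at about 5.2% in these data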
* marks the source's active call; other numbers are inactive results; . = no result shown.

SMILES | DAX1 inh-1 | hgDAF12 agonist | hcDAF12 agonist | ssDAF12 agonist | DAX1 inh-2 | SMARCA2 activ | SMARCA2 conf | VP16 Luc act
Cc1cc(C2=NNC(=NC3CCCCC3)SC2)c(C)n1-c1c(C)n(C)n(-c2ccccc2)c1=O | 0 | -1 | 1 | -2 | -1 | 1 | . | .
COc1ccc(NC(=S)Nc2cc(C)[nH]n2)cc1Cl | 2 | 4 | 0 | -1 | 1 | 2 | . | .
COc1ccc(-c2csc(N(C)C(=O)c3ccco3)n2)cc1 | 3 | 6 | 1 | -2 | 1 | 8.0* | 6 | 7.9*
COC(=O)c1ccc(CSc2nc3ccccc3s2)o1 | 0 | 6 | 0 | -1 | 2 | 14* | 3 | 2
O=C(Nc1ccc(Br)cc1Cl)c1cnccn1 | 1 | 3 | -1 | -1 | 0 | 9.4* | 12* | 4
COc1ccccc1OCCNC(=O)c1ccc(Br)cc1 | 2 | 5 | 1 | -1 | 2 | 8.8* | 3 | 4
CC(=O)c1cccc(NS(=O)(=O)c2ccc(N/C=C\C(=O)c3ccc(C)cc3)cc2)c1 | -3 | 3 | 1 | 0 | 1 | 2 | . | .
COc1ccccc1CNC(=O)NCCCN1CCN(c2ccc(F)cc2)CC1 | . | -2 | -2 | -2 | 0 | -3 | . | .
CC(C)[C@H](NC(=O)N1CC(=O)Nc2ccccc21)C(=O)N[C@H](Cc1ccccc1)C(=O)O | 1 | -3 | -2 | -1 | 0 | 0 | . | .
COc1ccc(C(=O)Nc2ccnn2C2CCN(C(=O)c3cnsn3)CC2)cc1 | 0 | 0 | 3 | 0 | 0 | 8.9* | -1 | 0
Cc1cc(C)cc(C(=O)OCCCN(C)C2CN(Cc3cn(Cc4ccccc4C(F)(F)F)nn3)S(=O)(=O)C2)c1 (configuration not stated) | . | -1 | -3 | -2 | -3 | -1 | . | .
Cn1c2ccccc2c(=O)c2ccc(NCCc3cccs3)cc21 | 1 | 6 | 4 | 0 | 4.1* | 9.0* | 9.4* | 14*
Cc1cc(NC(=O)CSc2nc3c(sc4ccccc43)c(=O)n2CCCN2CCOCC2)n[nH]1 | 2 | 11* | 0 | -1 | -1 | 20* | 36* | -1
CCCCNC(=S)NNC(=O)c1csc(C)c1CC | 0 | 1 | 0 | -2 | -1 | 8.3* | -2 | 2
c1ccc(-c2cc(N3CCCCC3)ncn2)cc1 | 2 | 8 | 1 | 0 | 1 | 8.2* | 8.5* | 8.6*
Nc1nc(SCc2ccccn2)c2ncn(C3CCCC3)c2n1 | 2 | 11* | -1 | -1 | 1 | 8.2* | 5 | 4
OCC1COC(c2ccccc2)=N1 (configuration not stated) | . | -4 | -2 | -2 | 2 | 2 | . | .
CC(=O)c1cccc(NC(=O)CSc2nc3ccccc3c(=O)n2CCCN2CCOCC2)c1 | 0 | 0 | -2 | -1 | -2 | -2 | . | .
COc1ccc(Cc2nc3ccc(C(=O)NC(C)C)cc3o2)cc1 | 2 | 3 | 0 | 0 | 0 | 5 | . | .
O=C(Nc1ccc2oc(-c3ccccc3Cl)nc2c1)c1cncc(Br)c1 | 1 | 5 | 1 | -2 | 0 | 8.1* | 0 | 5
Cc1[nH]c2ccccc2c1/C=N/NC(=O)CNC(=O)c1ccccc1 | 0 | -1 | -2 | -1 | -1 | -3 | . | .
COc1cccc(CC(=O)Nc2nc(C)cs2)c1 | 1 | 1 | 0 | -2 | 1 | 8.6* | 4 | 2
CC1(C)CC(=O)C(c2c[nH]c3ccccc23)C(=O)C1 | 2 | 3 | 4 | 0 | 1 | -4 | . | .
COc1ccccc1Cn1c(-c2ccco2)nc2nc3ccccc3nc21 | 0 | 1 | 0 | 0 | 1 | 8.6* | 4 | 1
